In all, about 220,000 compounds went through this assay and about 2,100 (0.95%) were called active. This excerpt belongs to a sample that is enriched for actives. A number with no mark means an inactive call.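 The calls were made as follows: active = compounds that cut the binding signal by more than half at the single screening dose; inactive = the rest.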
What follows are compounds tested against Induced myeloid leukemia cell differentiation protein Mcl-1 (Homo sapiens) (UniProt Q07820) (assay: Mcl-1/Bid binding inhibitors, primary screen, biochemical, TR-FRET, 1536-well (AID 1021;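 also: His-tagged Mcl-1 with europium anti-His antibody binding Bid BH3 peptide; 0% = Mcl-1 plus peptide wells and 100% = peptide-only wells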)). Details: TR-FRET Mcl-1/Bid-Dy647 peptide binding, at 21.7 µM, stronger effect = higher value.
Sequence of Induced myeloid leukemia cell differentiation protein Mcl-1 (Homo sapiens) (Q07820 whole entry, looked up): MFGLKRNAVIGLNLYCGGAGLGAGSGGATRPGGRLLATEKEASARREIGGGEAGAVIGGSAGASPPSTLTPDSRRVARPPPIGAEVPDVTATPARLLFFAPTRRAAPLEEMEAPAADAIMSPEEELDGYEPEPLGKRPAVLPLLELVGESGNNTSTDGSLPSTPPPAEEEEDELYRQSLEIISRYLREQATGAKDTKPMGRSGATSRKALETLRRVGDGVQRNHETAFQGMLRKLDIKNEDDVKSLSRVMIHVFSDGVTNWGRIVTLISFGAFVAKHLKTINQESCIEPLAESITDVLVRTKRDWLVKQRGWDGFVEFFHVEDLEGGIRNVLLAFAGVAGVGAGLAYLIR
Work on `CCOC(=O)c1ccc(COC(=O)c2cc(=O)[nH]c3ccccc23)o1` yielded an inhibition of -9.7%. For `COC(=O)CCCC1=CC2=C(c3ccccc3)C(=O)C(C)(OC(=O)C3CCCC3)C(=O)C2=CN1c1ccc(OC)cc1` (stereo not given), the inhibition was -60.4%. In the case of `COc1ccc(CN2CCCC(CNC(=O)c3ccc(F)cc3)C2)cc1OC` (stereo not given), the inhibition is reported as -22.9%. Work on `Cc1ccccc1CCN(CC(=O)NC1CCCCC1)C(=O)c1csnn1` yielded an inhibition of -16.2%. `Cn1c(SCc2nc3ccccc3s2)nnc1-c1ccc2c(c1)OCO2` was tested, and the inhibition was 85.9% (active). In the case of `CN=c1scc(-c2cc(OC)ccc2OC)n1/N=C/c1c(C)[nH]c2ccccc12`, the inhibition is reported as 39.1%. `COc1cccc(/C=N/NC(=O)c2[nH]nc3c2CCc2ccccc2-3)c1O` was tested, and the inhibition was 53.3% (active). `Cc1nc2nc[nH]n2c(=O)c1C/C=C/c1ccccc1` was tested, and the inhibition was -22.4%. Compound `O=C(NCCCn1ccnc1)C(=O)NCC1OCCN1S(=O)(=O)c1cc(F)ccc1F` (stereo not given) has an inhibition of -20.9%. With `O=C(COC(=O)c1cccc(Br)c1)Nc1cccc2c1C(=O)c1ccccc1C2=O` the inhibition was 8.65%. `O=C(OCc1nc2ccccc2[nH]1)C1CCCCC1` was tested, and the inhibition was -17.4%. Work on `Cn1c2ccccc2c2cc(/C=C(\NC(=O)c3ccccc3)C(=O)NCC(=O)O)ccc21` yielded an inhibition of -1.08%. Compound `Clc1ccc(C[n+]2cc(-c3ccc(Cl)cc3)n3c2CCC3)cc1` has an inhibition of -1.66%. `O=C(N/N=C/c1ccc([N+](=O)[O-])o1)c1cccc(S(=O)(=O)N2CCOCC2)c1` gave an inhibition of -61.1%. In the case of `COc1ccc2c(c1)C(C)=CC(C)(C)N2C(=O)CNCc1ccc2c(c1)OCO2`, the inhibition is reported as 62% (active). With `N=C1/C(=C/c2cccn2-c2cccc([N+](=O)[O-])c2)C(=O)N=C2SC=CN12` the inhibition was 71.5% (active). In the case of `O=C(O)CC1S/C(=N\N=C/c2ccccc2O)N(c2ccc(O)cc2)C1=O` (stereo not given), the inhibition is reported as -24.9%. `CCC(CC)NC(=O)CSc1nnc(-c2c[nH]c3ccccc23)o1` showed an inhibition of 1.1%. `Cc1ccc(C)c(SCc2nc3sc(C(=O)O)c(C)c3c(=O)[nH]2)c1` showed an inhibition of -24.1%. For `c1ccc(CSc2nnc(-c3ccco3)c(-c3ccco3)n2)cc1`, the inhibition was 91.7% (active). Compound `CC(=O)c1nnn(-c2ccc(Cl)cc2C#N)c1C` has an inhibition of 1.84%. Compound `O=C(O/N=C(/c1ccccc1)c1ccncc1)c1ccccc1[N+](=O)[O-]` has an inhibition of -11.8%. `Cc1c(C=O)c2ccccc2n1CC(=O)O` gave an inhibition of -7.49%. Compound `O=C(COC(=O)Cn1cnc2ccccc2c1=O)NCc1ccccc1Cl` has an inhibition of 8.62%. With `CN(C)CCCO/N=C(\c1ccccc1)c1ccncc1` the inhibition was 54.2% (active). `Cc1ccc(-c2nn(-c3cccc(F)c3)cc2CNCCc2ccncc2)o1` was tested, and the inhibition was -20.2%. `Cc1cccc(N2Cc3ccccc3C2=NC(=O)c2ccc(Cl)nc2)c1` gave an inhibition of -35.5%. Compound `O=C(CN1CCOCC1)N/N=C/c1ccc(-c2ccc(Br)cc2)o1` has an inhibition of -11.9%. In the case of `CC(NC(=O)COC(=O)c1ccc2c(c1)OCO2)c1ccccc1` (stereo not given), the inhibition is reported as -4.79%. In the case of `O=c1c2ccccc2nnn1CSc1nnnn1-c1ccccc1`, the inhibition is reported as -28.6%. Compound `CCCC/S(C)=N/S(=O)(=O)c1ccc(C)cc1` (stereo not given) has an inhibition of 4.25%. `COc1cccc(-c2nnc(SCCOc3ccc4c(C)cc(=O)oc4c3)o2)c1` gave an inhibition of -1.18%. `COC(=O)c1cc(=O)n(-c2c(Cl)cc(C(F)(F)F)cc2Cl)[nH]1` showed an inhibition of -6.09%. For `CCOC(=O)c1c(NC(=S)NC(=O)c2ccco2)sc2c1CCCC2`, the inhibition was 61.4% (active). In the case of `O=C(CN1CCN(Cc2ccccc2)CC1)NC(c1ccccc1)c1ccccc1`, the inhibition is reported as 26.9%. With `Cc1[nH]c2ccccc2c1/C=N\NC(=O)Cn1nnc(-c2ccccc2)n1` the inhibition was 65.2% (active). `CCOC(=O)C1CCCN(C(=O)COc2ccc(N(C)S(=O)(=O)c3ccc(C)cc3)cc2)C1` (stereo not given) showed an inhibition of -9.64%. In the case of `COc1cccc(NC(=O)C2c3cc(OC)c(OC)cc3C(=O)N(C)C2c2cccnc2)c1` (stereo not given), the inhibition is reported as 84.2% (active). In the case of `CCc1ccccc1NC(=O)CSc1nnc(-c2ccncc2)o1`, the inhibition is reported as -14.6%. `CC(=O)Nc1ccc(N2C(=O)C3C4CC(=O)C(c5ccccc54)C3C2=O)cc1` (stereo not given) was tested, and the inhibition was -11.5%. For `O=[N+]([O-])c1cc(Br)c(O)c(/C=N/Nc2nc3ccccc3s2)c1`, the inhibition was 85.8% (active). Compound `COc1cccc(/C=N\NC(=O)C2=NNC(=O)C2C)c1O` (stereo not given) has an inhibition of -128%. For `C=CCSC(CC)(CC)C(N)=O`, the inhibition was -11%. For `Nc1nc(SCc2ccccc2Cl)n[nH]1`, the inhibition was -6.93%. `Cc1ccc(-c2nc3ccccc3[nH]c2=O)cc1` showed an inhibition of -0.25%. `CCN(CC)S(=O)(=O)c1ccc(N2CCCC2)c(NS(=O)(=O)c2cccs2)c1` gave an inhibition of -28.4%. In the case of `Cn1c(=O)n(C)c2cc(C(=O)Nc3ccc4c(c3)OCO4)ccc21`, the inhibition is reported as -32.5%. In the case of `O=C(NC1CC1)C1=C[C@H](c2c[nH]c3ccccc23)C[C@H](OCc2ccc(CO)cc2)O1`, the inhibition is reported as -70.3%. Work on `Cc1cccc(NC(=O)c2ccc3ccccc3n2)n1` yielded an inhibition of -24%. `Cc1cc(=O)oc2c(C(=O)c3ccccc3)c(OCC(N)=O)ccc12` gave an inhibition of -15.3%. `O=C(NCCc1ccccn1)c1cccnc1Oc1ccc(Cl)cc1` was tested, and the inhibition was -2.11%. For `COc1ccc(C2c3c(C)nn(-c4ccccc4)c3NC(=O)N2c2ccccc2)cc1` (stereo not given), the inhibition was 76.8% (active). In the case of `CS(=O)(=O)N(CC(=O)NC1CCCC1)Cc1ccc(F)cc1`, the inhibition is reported as -0.58%. With `O=C(CN1CCCCCC1)NCCN1C(=O)S/C(=C\c2ccccc2Cl)C1=O` the inhibition was -7.27%. In the case of `Cc1ccc(C(CC(=O)O)Nc2nc(N3CCCCC3)nc(N3CCCCC3)n2)cc1` (stereo not given), the inhibition is reported as 50.7% (active). `CCc1ccccc1N1CN(Cc2ccco2)CNC1=S` showed an inhibition of -26.9%. Compound `CC/S(CC1CC1(Cl)Cl)=N\S(=O)(=O)c1ccc(C)cc1` (stereo not given) has an inhibition of -4.99%. `COc1ccc(N2C(=O)C3CCCN3C2c2cccc(OC)c2)cc1` (stereo not given) gave an inhibition of -26.8%. Work on `COc1ccc(C(=O)COC(=O)COc2ccc(C)c(C)c2)cc1` yielded an inhibition of 11.1%. For `COc1ccc(Nc2ncnc3sc(-c4ccccc4)cc23)c(OC)c1`, the inhibition was -15%.

Reference: PubChem BioAssay AID1021 (Emory University Molecular Libraries Screening Center, 2008)
